From publication PMC5540273 (PLoS ONE, 2017) come the findings set out here.

Among the test systems are CLK2; CLK3; CLK4; CSF1R-autoinhibited; CSF1R; CSK; CSNK1A1L; CSNK1A1; CSNK1D; CSNK1E.
Details in all cases: concentration: 1 μM, replicates: in singlicate; n = 1

The structures appear in SMILES notation.
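Also: KINOMEscan kinase panel screen.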

Turning to `CC(=O)N1CCN(c2ccc(Nc3nccc(-c4sc(C(C)C)nc4-c4cccc(NS(=O)(=O)c5cccc(Cl)c5)c4)n3)cn2)CC1` [GSK1660437], the “%Inh” value is reported as 0% with CLK2; 0% in the assay on CLK3; 17% in the assay on CLK4; 0% with CSF1R-autoinhibited; 36% in the assay with CSF1R; 95.4% in the assay with CSK. Also, the “%Inh” value in the assay with CSNK1A1L came out at 0%; in the assay on CSNK1A1 it was 23%; with CSNK1D, 0%; in the assay with CSNK1E it was 0%.
In the case of `Nc1n[nH]c2cnc(-c3ccccc3)cc12` [SB-642124], the “%Inh” value with CLK2 is 73%; in the assay on CLK3, 20%; in the assay on CLK4, 64%; in the assay on CSF1R-autoinhibited it was 0%; with CSF1R it was 17%; in the assay on CSK, 0%. Further, the “%Inh” value in the assay with CSNK1A1L amounted to 8%; with CSNK1A1, 0%; with CSNK1D, 12%; in the assay on CSNK1E, 16%.
Regarding `COc1cc2c(cc1OCCN1CCNCC1)ncc1c3ccc(C#N)cc3[nH]c21`, the “%Inh” value in the assay on CLK2 is given as 86%; in the assay on CLK3, 27%; in the assay on CLK4, 91.7%; with CSF1R-autoinhibited it was 98.4%; in the assay with CSF1R, 51%; in the assay on CSK, 12%. The “%Inh” value stood at 0% with CSNK1A1L, 40% in the assay on CSNK1A1, 8% with CSNK1D and 0% with CSNK1E.
For `CC(=O)Nc1nc2cnc(Nc3cc(NC(=O)c4cccc(C5(C#N)CC5)c4Cl)ccc3C)nc2s1`, the “%Inh” value is 0% in the assay on CLK2; 0% in the assay on CLK3; 10% in the assay with CLK4; 15% with CSF1R-autoinhibited; 99.4% with CSF1R; 41% with CSK. Also, the “%Inh” value with CSNK1A1L stood at 23%; in the assay with CSNK1A1, 0%; with CSNK1D it was 0%; in the assay on CSNK1E it was 0%.
Consider `Cl.c1ccc(-c2ccc3c(Nc4ccc5[nH]ncc5c4)ccnc3c2)nc1` [GW440137], for which the “%Inh” value with CLK2 came out at 67%; in the assay on CLK3 it was 12%; with CLK4, 21%; in the assay on CSF1R-autoinhibited, 0%; in the assay on CSF1R it was 27%; with CSK, 0%. For the same compound, the “%Inh” value in the assay on CSNK1A1L was 0%; with CSNK1A1 it was 0%; in the assay with CSNK1D, 27%; with CSNK1E, 41%.
As to `c1ccc(-c2cnc3nccnn23)cc1` [AH20685], the “%Inh” value in the assay on CLK2 is 0%; in the assay on CLK3 it was 0%; in the assay on CLK4, 11%; in the assay on CSF1R-autoinhibited it was 14%; with CSF1R it was 0%; in the assay with CSK, 0%. Further, the “%Inh” value in the assay with CSNK1A1L is given as 0%; in the assay with CSNK1A1, 0%; in the assay on CSNK1D, 11%; in the assay with CSNK1E it was 0%.
As for `Cn1cc(-c2ccc3c(c2)CCN3C(=O)Cc2cccc(F)c2)c2c(N)ncnc21` [GSK2603358], the “%Inh” value with CLK2 is reported as 0%; with CLK3 it was 0%; in the assay with CLK4 it was 39%; in the assay with CSF1R-autoinhibited it was 26%; in the assay with CSF1R it was 94.7%; in the assay on CSK, 14%. For the same compound, the “%Inh” value amounted to 5% in the assay with CSNK1A1L, 0% in the assay with CSNK1A1, 20% with CSNK1D and 77% in the assay with CSNK1E.
Turning to `O=c1[nH]cc(-c2ccc(N3CCOCC3)cc2)c2sc(-c3cn[nH]c3)cc12` [GSK2276055], the “%Inh” value stood at 76% with CLK2; 37% in the assay on CLK3; 89% with CLK4; 0% in the assay with CSF1R-autoinhibited; 33% in the assay on CSF1R; 7% in the assay with CSK. Also, the “%Inh” value with CSNK1A1L is recorded as 44%; in the assay with CSNK1A1, 73%; in the assay on CSNK1D, 84%; in the assay on CSNK1E, 94.4%.
Consider `O=C(NC1CCN(c2ccnc(Nc3ccc(F)cc3)n2)C1)c1cc2ccccc2s1` (stereo not drawn) [GSK1379716], for which the “%Inh” value with CLK2 was 0%; in the assay with CLK3 it was 14%; in the assay with CLK4, 30%; with CSF1R-autoinhibited, 3%; with CSF1R, 2%; with CSK, 0%. Moreover, the “%Inh” value in the assay on CSNK1A1L is 11%; with CSNK1A1, 0%; in the assay with CSNK1D, 0%; in the assay on CSNK1E it was 28%.
As for `Cc1cccc(Nc2nc(N[C@H]3CCNC3)ncc2C(N)=O)c1.Cl` [GSK2197149], the “%Inh” value in the assay on CLK2 amounted to 71%; in the assay with CLK3, 37%; in the assay on CLK4, 33%; in the assay on CSF1R-autoinhibited, 0%; in the assay on CSF1R, 87%; in the assay with CSK, 0%. The “%Inh” value in the assay on CSNK1A1L turned out to be 78%; in the assay on CSNK1A1, 75%; in the assay on CSNK1D, 67%; with CSNK1E it was 86%.
Take `NCCCC(NC(=O)c1cc(Br)c(-c2ccnc3[nH]ccc23)s1)c1ccccc1.O=C(O)C(F)(F)F.O=C(O)C(F)(F)F` (stereo not drawn) [GSK1287544]: the “%Inh” value in the assay on CLK2 came out at 61%; in the assay with CLK3, 33%; in the assay on CLK4, 45%; in the assay with CSF1R-autoinhibited, 0%; in the assay with CSF1R, 2%; with CSK it was 0%. Further, the “%Inh” value with CSNK1A1L came out at 59%; with CSNK1A1 it was 90%; in the assay with CSNK1D it was 82%; in the assay on CSNK1E, 84%.
With `COc1ccc(-c2coc3ccc(-c4nnc(SCc5ccc(OC)c(C(F)(F)F)c5)o4)cc23)cc1`, the “%Inh” value is listed as 1% with CLK2; 0% in the assay on CLK3; 18% in the assay on CLK4; 7% with CSF1R-autoinhibited; 0% in the assay on CSF1R; 16% with CSK. Moreover, the “%Inh” value with CSNK1A1L, with CSNK1A1, in the assay with CSNK1D and with CSNK1E was 0% in each case.
As to `CCn1c(-c2nonc2N)nc2c(C#CC(C)(C)O)nc(OC[C@H](N)c3ccccc3)cc21` [GSK943949], the “%Inh” value in the assay with CLK2 is reported as 0%; in the assay on CLK3 it was 15%; with CLK4, 8%; in the assay with CSF1R-autoinhibited, 0%; with CSF1R, 35%; with CSK, 0%. For the same compound, the “%Inh” value came to 0% with CSNK1A1L, 7% in the assay with CSNK1A1, 0% with CSNK1D and 15% in the assay on CSNK1E.
`CCS(=O)(=O)c1ccc(OC)c(Nc2nccc(-c3c(-c4cccc(NC(=O)c5c(F)cccc5F)c4)nn4ncccc34)n2)c1` [GSK326180]: the “%Inh” value is 0% in the assay on CLK2; 9% in the assay with CLK3; 21% in the assay on CLK4; 0% in the assay with CSF1R-autoinhibited; 24% with CSF1R; 17% in the assay on CSK. For the same compound, the “%Inh” value in the assay with CSNK1A1L stood at 0%; in the assay with CSNK1A1, 0%; in the assay on CSNK1D, 7%; in the assay on CSNK1E, 35%.
Consider `Cn1cc(-c2[nH]c3cc(NC(=O)[C@H](N)C4CCCCC4)cc4c3c2C=NNC4=O)cn1`, for which the “%Inh” value in the assay on CLK2 is 16%; with CLK3, 13%; in the assay with CLK4 it was 55%; with CSF1R-autoinhibited it was 49%; with CSF1R, 100%; with CSK it was 71%. Moreover, the “%Inh” value in the assay on CSNK1A1L is 3%; in the assay on CSNK1A1, 24%; in the assay with CSNK1D, 14%; with CSNK1E, 11%.
